This is an account of results in PubChem BioAssay (EPA / NIEHS).

Read-out in test [1]: NAD(P)H dehydrogenase [quinone] 1 (NQO1), NQO1 (gene 1728)
Nature of the test: LTEA_HepaRG_NQO1: Life Technologies and Expression Analysis (LTEA) Assay for NAD(P)H dehydrogenase [quinone] 1 (NQO1) using HepaRG (AID 2283526). The settings on record: mRNA level, 48 h; actives raise or lower the signal. The essentials:
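qRT-PCR read-out (Fluidigm TaqMan), normalized to three housekeeping genes, after 48 h chemical exposure of HepaRG cells. Concentrations: eight points, top 100 uM, half-log steps, 0.5% DMSO vehicle. Gain or loss of signal fitted relative to DMSO.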

Read-out in test [2]: Nuclear factor erythroid 2-related factor 2 (Homo sapiens) (UniProt Q16236)
Nature of the test: LTEA_HepaRG_NFE2L2: Life Technologies and Expression Analysis (LTEA) Assay for Nuclear factor erythroid 2-related factor 2 (NFE2L2) Transcription Factor using HepaRG (AID 2283527). The settings on record: mRNA level, 48 h; actives raise or lower the signal. The essentials:
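Human liver HepaRG line treated in duplicate for 48 h with an eight-point series topping at 100 uM. Gene expression of NFE2L2 by qRT-PCR, bidirectionally fitted against the vehicle control.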

Read-out in test [3]: succinate dehydrogenase complex iron sulfur subunit B (SDHB), SDHB (gene 6390)
Nature of the test: LTEA_HepaRG_SDHB: Life Technologies and Expression Analysis (LTEA) Assay for succinate dehydrogenase complex iron sulfur subunit B (SDHB) using HepaRG (AID 2283528). The settings on record: mRNA level, 48 h; actives raise or lower the signal. The essentials:
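SDHB transcript level read by TaqMan qRT-PCR, housekeeping-normalised (ACTB, GAPDH, POLR2A), after 48 h chemical treatment of plated HepaRG cells; eight concentrations top 100 uM, half-log steps, 0.5% DMSO, duplicates; fitted both directions against DMSO.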

Read-out in test [4]: Signal transducer and activator of transcription 3 (Homo sapiens) (UniProt P40763)
Nature of the test: LTEA_HepaRG_STAT3: Life Technologies and Expression Analysis (LTEA) Assay for Signal transducer and activator of transcription (STAT3) using HepaRG (AID 2283529). The settings on record: mRNA level, 48 h; actives raise or lower the signal. The essentials:
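In this transcriptional endpoint, HepaRG cultures receive test chemicals at up to 100 uM for 48 h, tested in duplicate. STAT3 mRNA is normalized to ACTB, GAPDH and POLR2A.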

Read-out in test [5]: solute carrier (SLCO1B1), SLCO1B1 (gene 10599)
The experiment in a line: LTEA_HepaRG_SLCO1B1: Life Technologies and Expression Analysis (LTEA) Assay for solute carrier (SLCO1B1) using HepaRG (AID 2283530). The settings on record: mRNA level, 48 h; actives raise or lower the signal. The essentials: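 SLCO1B1 transcript read by qRT-PCR (Fluidigm arrays), normalized to three housekeeping genes, after 48 h chemical exposure of HepaRG cells; bidirectional concentration-response fitting versus 0.5% DMSO baseline. Eight-point half-log series, maximum 100 uM.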

Read-out in test [6]: sulfotransferase 2A1 (SULT2A1), SULT2A1 (gene 6822)
The experiment in a line: LTEA_HepaRG_SULT2A1: Life Technologies and Expression Analysis (LTEA) Assay for sulfotransferase 2A1 (SULT2A1) using HepaRG (AID 2283531). The settings on record: mRNA level, 48 h; actives raise or lower the signal. The essentials:
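HepaRG, 48 h chemical exposure, 8-pt half-log curve from 100 uM in 0.5% DMSO, duplicates. Readout: TaqMan qRT-PCR of SULT2A1 mRNA, housekeeping-normalized. Bidirectional fit vs DMSO baseline.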

Read-out in test [7]: Transforming Growth Factor (TGFA), TGFA (gene 7039)
The experiment in a line: LTEA_HepaRG_TGFA: Life Technologies and Expression Analysis (LTEA) Assay for Transforming Growth Factor (TGFA) using HepaRG (AID 2283532). The settings on record: mRNA level, 48 h; actives raise or lower the signal. The essentials:
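Gene expression of TGFA was quantified by qRT-PCR after human HepaRG cells were treated for 48 h with test chemicals (eight concentrations, highest 100 uM, 0.5% DMSO). Activity in either direction was fitted relative to DMSO.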

Read-out in test [8]: Transforming Growth Factor (TGFB1), TGFB1 (gene 7040)
The experiment in a line: LTEA_HepaRG_TGFB1: Life Technologies and Expression Analysis (LTEA) Assay for Transforming Growth Factor (TGFB1) Transporter using HepaRG (AID 2283533). The settings on record: mRNA level, 48 h; actives raise or lower the signal. The essentials:
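qRT-PCR readout of TGFB1 transcript in HepaRG lysates, normalized to three housekeeping genes; gain or loss of signal fitted relative to 0.5% DMSO vehicle. Exposure: 48 h, 8-point curve from 100 uM, duplicate wells.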

Read-out in the next test: TIMP1, TIMP1 (gene 7076)
Nature of the test: LTEA_HepaRG_TIMP1: Life Technologies and Expression Analysis (LTEA) Assay for TIMP1 using HepaRG (AID 2283534). The settings on record: mRNA level, 48 h; actives raise or lower the signal. The essentials:
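HepaRG, 48 h exposure, 8-pt half-log series from 100 uM in 0.5% DMSO, duplicates; TIMP1 transcript by Fluidigm qRT-PCR, housekeeping-normalized; bidirectional curve fit vs DMSO baseline.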

Read-out in test [9]: Tumor necrosis factor receptor 1 (TNFRSF1A), TNFRSF1A (gene 7132)
The experiment in a line: LTEA_HepaRG_TNFRSF1A: Life Technologies and Expression Analysis (LTEA) Assay for Tumor necrosis factor receptor 1 (TNFRSF1A) using HepaRG (AID 2283535). The settings on record: mRNA level, 48 h; actives raise or lower the signal. The essentials: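 HepaRG, 48 h plating then 48 h chemical exposure, serum-free induction media; 8-pt CRC from 100 uM, half-log, 0.5% DMSO vehicle, duplicates. Readout: TaqMan qRT-PCR (Fluidigm), housekeeping-gene normalized; bidirectional fit vs DMSO.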

Read-out in test [10]: Thyroid Hormone Responsive (THRSP), THRSP (gene 7069)
The experiment in a line: LTEA_HepaRG_THRSP: Life Technologies and Expression Analysis (LTEA) Assay for Thyroid Hormone Responsive (THRSP) using HepaRG (AID 2283536). The settings on record: mRNA level, 48 h; actives raise or lower the signal. The method, boiled down: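 Cell model: human HepaRG, approx. 100,000 cells/well, 0.5% DMSO vehicle. Exposure lasts 48 h; phenobarbital 1 mM serves as induction positive control. Gene expression is measured by qRT-PCR against three endogenous control genes.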

Read-out in test [11]: Cellular tumor antigen p53 (Homo sapiens) (UniProt P04637)
The experiment in a line: LTEA_HepaRG_TP53: Life Technologies and Expression Analysis (LTEA) Assay for Tumor Protein P53 (TP53) using HepaRG (AID 2283537). The settings on record: mRNA level, 48 h; actives raise or lower the signal. The essentials:
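TP53 transcript measured by qRT-PCR, normalized to three housekeeping genes, after 48 h treatment of human HepaRG cultures with chemicals from 100 uM downward in half-log steps (0.5% DMSO vehicle, serum-free induction medium). Up- or down-regulation fitted against DMSO.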

Read-out in test [12]: UDP glucuronosyltransferase (UGT1A1), UGT1A1 (gene 54658)
Nature of the test: LTEA_HepaRG_UGT1A1: Life Technologies and Expression Analysis (LTEA) Assay for UDP glucuronosyltransferase (UGT1A1) using HepaRG (AID 2283538). The settings on record: mRNA level, 48 h; actives raise or lower the signal. The essentials: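 HepaRG, 48 h chemical exposure (top 100 uM, half-log 8-pt, 0.5% DMSO vehicle), duplicate wells; qRT-PCR (TaqMan, Fluidigm array) for UGT1A1 mRNA, housekeeping-normalized; bidirectional curve fit vs DMSO baseline.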

Read-out in test [13]: UDP glucuronosyltransferase (UGT1A6), UGT1A6 (gene 54578)
Nature of the test: LTEA_HepaRG_UGT1A6: Life Technologies and Expression Analysis (LTEA) Assay for UDP glucuronosyltransferase (UGT1A6) using HepaRG (AID 2283539). The settings on record: mRNA level, 48 h; actives raise or lower the signal. The method, boiled down: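 qRT-PCR readout of UGT1A6 mRNA (normalized to ACTB/GAPDH/POLR2A) in differentiated HepaRG cells after 48 h chemical exposure; 8 concentrations, top 100 uM, half-log steps, 0.5% DMSO. Bidirectional curve fit relative to DMSO baseline.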

Read-out in test [14]: X-box binding protein 1 (XBP1), XBP1 (gene 7494)
The experiment in a line: LTEA_HepaRG_XBP1: Life Technologies and Expression Analysis (LTEA) Assay for X-box binding protein 1 (XBP1) using HepaRG (AID 2283540). The settings on record: mRNA level, 48 h; actives raise or lower the signal. The method, boiled down: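 HepaRG, 48 h exposure, 8-pt half-log CRC top 100 uM, 0.5% DMSO vehicle, duplicates. Readout: TaqMan qRT-PCR of XBP1 mRNA, housekeeping-normalised (ACTB/GAPDH/POLR2A); bidirectional fit vs DMSO baseline.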

Test [15] is described as follows: LTEA_HepaRG_LDH_cytotoxicity: Cytotoxicity Assessment in the Life Technologies and Expression Analysis (LTEA) Assay (AID 2283563; active means hit-call score of the fitted dose curve at least 0.9, where 1 is the maximum). The essentials:
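HepaRG (human liver line), 48 h exposure, 8-pt half-log series from 100 uM, 0.5% DMSO vehicle, duplicates. Read-out: LDH in spent medium. Positive-direction fit vs DMSO baseline.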

Test [16] can be described thus: TOX21_p53_BLA_p2_viability: Viability Assessment in the Tox21 HCT-116 p53 Agonism Beta-lactamase Assay, Phase 2 (AID 2283591; active means hit-call score of the fitted dose curve at least 0.9, where 1 is the maximum;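 further: actives lower the ATP signal meaning cytotoxicity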). The method, boiled down: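 HCT-116 p53-bla cells (4000/well) rested 5 h at 37C, then received compounds in DMSO (217-fold dilution) for 16 h at 37C, 5% CO2. After the CCF4 read, CellTiter-Glo was added; ATP luminescence was read after 30 min at room temperature.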

In test [17] the target is Cellular tumor antigen p53 (Homo sapiens) (UniProt P04637). The experiment in a line: TOX21_p53_BLA_p2_ratio: Tox21 HCT-116 p53 Agonism Beta-lactamase Assay, Ratio, Phase 2 (AID 2283592; active means hit-call score of the fitted dose curve at least 0.9, where 1 is the maximum). The essentials:
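Readout: blue/green (460/530 nm) FRET emission ratio after 2 h CCF4-AM loading at room temperature, excitation 405 nm. HCT116 p53 bla cells, 16 h compound exposure at 37C, 5% CO2; agonist direction fitted against DMSO baseline.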

Test [18] is described as follows: TOX21_p53_BLA_p3_viability: Viability Assessment in the Tox21 HCT-116 p53 Agonism Beta-lactamase Assay, Phase 3 (AID 2283593; active means hit-call score of the fitted dose curve at least 0.9, where 1 is the maximum;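 further: cells exposed to compound for 16 h before reading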). The essentials: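 HCT-116 cells (4000/well) rested 5 h at 37C, then got DMSO compounds by pin tool (217-fold dilution) for 16 h at 37C, 5% CO2. After the bla read, CellTiter-Glo was added and luminescence read at 30 min, room temperature.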

Test [19] in a line: ATG_XTT_Cytotoxicity: Cytotoxicity Assessment in the Attagene TRANS-FACTORIAL HepG2 Assay (AID 2283584; active means hit-call score of the fitted dose curve at least 0.9, where 1 is the maximum). The method, boiled down: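 XTT readout of cell number in transfected HepG2 cells, 24 h post-dosing; DMSO serves as negative control and baseline, with activity taken as loss of viability signal.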

SMILES strings stand for the structures. Inconclusive results are not listed. Calls of active or inactive are those of the source. How the source made its calls, unless noted: active means hit-call score of the fitted dose curve at least 0.9, where 1 is the maximum; inactive means score below 0.9.

Chain of Signal transducer and activator of transcription 3 (Homo sapiens) (P40763 whole entry, looked up): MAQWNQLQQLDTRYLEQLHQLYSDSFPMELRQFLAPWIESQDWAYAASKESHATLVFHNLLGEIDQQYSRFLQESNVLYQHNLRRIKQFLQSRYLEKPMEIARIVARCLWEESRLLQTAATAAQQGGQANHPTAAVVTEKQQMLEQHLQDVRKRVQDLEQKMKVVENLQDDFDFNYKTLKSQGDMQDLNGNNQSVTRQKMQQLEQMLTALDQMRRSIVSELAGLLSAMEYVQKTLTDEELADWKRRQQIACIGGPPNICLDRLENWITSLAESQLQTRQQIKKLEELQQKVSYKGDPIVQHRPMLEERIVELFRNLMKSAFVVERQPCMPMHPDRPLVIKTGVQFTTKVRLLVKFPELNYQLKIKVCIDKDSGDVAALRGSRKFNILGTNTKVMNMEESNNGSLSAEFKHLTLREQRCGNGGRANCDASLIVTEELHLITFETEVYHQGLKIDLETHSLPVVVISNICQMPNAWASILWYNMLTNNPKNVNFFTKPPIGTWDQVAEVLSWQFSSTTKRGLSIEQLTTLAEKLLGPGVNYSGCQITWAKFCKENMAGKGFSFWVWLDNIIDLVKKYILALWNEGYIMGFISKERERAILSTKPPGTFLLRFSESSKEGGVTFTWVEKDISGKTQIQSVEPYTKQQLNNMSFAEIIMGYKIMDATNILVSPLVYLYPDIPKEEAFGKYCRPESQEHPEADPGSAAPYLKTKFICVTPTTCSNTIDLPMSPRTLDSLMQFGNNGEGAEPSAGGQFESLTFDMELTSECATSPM
Chain of Cellular tumor antigen p53 (Homo sapiens) (P04637 whole entry, looked up): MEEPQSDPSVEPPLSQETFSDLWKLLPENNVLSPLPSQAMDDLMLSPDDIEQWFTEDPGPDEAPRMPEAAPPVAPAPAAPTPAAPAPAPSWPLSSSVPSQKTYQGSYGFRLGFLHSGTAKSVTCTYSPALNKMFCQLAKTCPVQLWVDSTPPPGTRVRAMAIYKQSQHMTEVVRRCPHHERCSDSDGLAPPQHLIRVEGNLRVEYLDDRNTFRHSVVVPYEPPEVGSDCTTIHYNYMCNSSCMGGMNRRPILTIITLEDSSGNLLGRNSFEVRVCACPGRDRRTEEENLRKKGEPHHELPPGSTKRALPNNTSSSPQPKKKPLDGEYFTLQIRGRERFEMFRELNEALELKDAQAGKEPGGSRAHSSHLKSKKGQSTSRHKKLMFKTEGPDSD
Chain of Nuclear factor erythroid 2-related factor 2 (Homo sapiens) (Q16236 whole entry, looked up): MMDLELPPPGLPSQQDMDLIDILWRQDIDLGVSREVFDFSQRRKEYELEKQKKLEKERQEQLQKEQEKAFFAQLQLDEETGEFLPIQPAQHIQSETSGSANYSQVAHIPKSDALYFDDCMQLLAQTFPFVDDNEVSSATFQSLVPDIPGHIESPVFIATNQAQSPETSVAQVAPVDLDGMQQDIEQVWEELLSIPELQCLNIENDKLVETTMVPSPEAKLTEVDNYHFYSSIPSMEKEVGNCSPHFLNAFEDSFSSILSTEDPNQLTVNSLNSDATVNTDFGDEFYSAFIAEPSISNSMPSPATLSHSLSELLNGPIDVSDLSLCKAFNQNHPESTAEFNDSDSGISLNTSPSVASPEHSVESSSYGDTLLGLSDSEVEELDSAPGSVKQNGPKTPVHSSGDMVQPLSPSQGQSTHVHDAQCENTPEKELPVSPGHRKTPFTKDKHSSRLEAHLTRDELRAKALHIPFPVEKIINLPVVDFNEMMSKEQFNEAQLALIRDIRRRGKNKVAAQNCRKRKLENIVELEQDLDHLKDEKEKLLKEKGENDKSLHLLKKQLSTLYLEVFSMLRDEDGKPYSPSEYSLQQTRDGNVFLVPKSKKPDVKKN

With `CC(C)N(C(=O)SCC(Cl)=C(Cl)Cl)C(C)C`, the outcome in [1], in test [2], in [3], in test [4], in test [5] and in test [6] was inactive. Besides, the outcome is “inactive” in test [7]; “inactive” in [8]; “inactive” in the test with TIMP1, TIMP1 (gene 7076); “inactive” in test [9]; “inactive” in test [10]; “inactive” in test [11]. Moreover, the call in test [12], in [13], in [14], in [15], in [16] and in test [17] was inactive. Further, the call in [18] was inactive.
Take `CC(COc1ccc(Oc2ccccc2)cc1)Oc1ccccn1` (stereo not drawn): the call in test [1], in test [2], in test [3], in test [4], in [5] and in test [6] was inactive. Also, the outcome in test [7] was “inactive”; in test [8], “inactive”; with TIMP1, TIMP1 (gene 7076), “inactive”; in test [9], “inactive”; in test [11] it was “inactive”; in test [13], “inactive”. The outcome in test [14], in test [15], in [16] and in test [17] was inactive. Further, the values for the AC50 in [10] and in test [12] were 16.3 µM (active) and 8.3 µM (active), respectively.
Regarding `CCOP(=S)(OCC)Oc1ccc2c(C)c(Cl)c(=O)oc2c1`, the call in [1], in test [3], in test [4], in test [6], in [7] and in test [8] was inactive. Also, the outcome with TIMP1, TIMP1 (gene 7076) was “inactive”; in [9] it was “inactive”; in test [11], “inactive”; in test [13] it was “inactive”; in [14] it was “inactive”; in test [15], “inactive”. For the same molecule, the molecule was classed as inactive in test [19], in [16], in test [17] and in [18]. For the same molecule, the results for the half-maximal activity concentration (AC50) in test [2], in [10] and in test [12] were 22.2 µM (active), 14.8 µM (active) and 3.4 µM (active), respectively.
Take `CN(C)C(=O)Nc1cccc(C(F)(F)F)c1`: the result in test [1], in test [3], in test [4], in test [6], in test [7] and in test [8] was inactive. The call in test [10], in test [11], in test [13], in [14], in test [15] and in test [17] was inactive. The AC50 in test [2] is 50 µM (active); in [5], 50 µM (active); in the test with TIMP1, TIMP1 (gene 7076), 78.8 µM (active); in test [9], 81 µM (active); in test [12], 1.22 µM (active).

The AC50 is the concentration at which the activity in the assay is half-maximal.
